The values that follow come from PubChem BioAssay (Tox21).

“And” between values parts separate entries of the source, which are not always exact repeats. Equal values may be shown once. Inconclusive results are not listed. A structure can be active in one record and inactive in another. The source made the active and inactive calls. Unless noted, calls follow the shape of the dose curve; as a rule, active = well fitted curve in the direction sought with a large enough effect in the repeat runs; inconclusive = weak or mixed curves; inactive = no such curve, though single readings can be large; an effect the other way counts as inactive or inconclusive.

Assay [1] is described as follows: qHTS assay to identify small molecule antagonists of the estrogen related receptor (ERR) signaling pathway from Tox21 library - cell viability counter screen (AID 1224834). Also: nearly all actives have a fitted effect of over 30% in size. Also: potency is read from the fitted curve at half-maximal effect. Put shortly: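 In this quantitative HTS format, ERR cells receive compounds in DMSO and are incubated for 17.5 h at 37 C. Live-cell protease activity is then detected with CellTiter-Fluor.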

Assay [2] can be described thus: qHTS assay to identify small molecule agonists of the constitutive androstane receptor (CAR) signaling pathway - cell viability counter screen (AID 1224836). Also: nearly all actives have a fitted effect of over 45% in size. Also: potency is read from the fitted curve at half-maximal effect. Put shortly:
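Double-stable HepG2 hepatoma cells (hCAR plus CYP2B6-2.2kb) are treated for 23 h at 37 C with test compounds in 15-point concentration series. PK11195 at 0.75 uM final is co-added. Cell viability is quantified by CellTiter-Fluor.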

Assay [3] deals with Nuclear receptor subfamily 1 group I member 3 (Homo sapiens) (UniProt Q14994). The assay can be described thus: qHTS assay to identify small molecule antagonists of the constitutive androstane receptor (CAR) signaling pathway (AID 1224838). Also: % is scaled to controls: 0 for no effect and ±100 for the full control effect; nearly all actives have a fitted effect of over 40% in size. In a few lines: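 CITCO-stimulated (50 nM final) HepG2 cells stably transfected with hCAR and CYP2B6-2.2kb luciferase were exposed to compounds at 15 concentrations for 24 h at 37 C/5% CO2. A luciferase reagent was added and luminescence recorded after 30 min.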
Nuclear receptor subfamily 1 group I member 3 (Homo sapiens), sequence (Q14994 whole entry, looked up): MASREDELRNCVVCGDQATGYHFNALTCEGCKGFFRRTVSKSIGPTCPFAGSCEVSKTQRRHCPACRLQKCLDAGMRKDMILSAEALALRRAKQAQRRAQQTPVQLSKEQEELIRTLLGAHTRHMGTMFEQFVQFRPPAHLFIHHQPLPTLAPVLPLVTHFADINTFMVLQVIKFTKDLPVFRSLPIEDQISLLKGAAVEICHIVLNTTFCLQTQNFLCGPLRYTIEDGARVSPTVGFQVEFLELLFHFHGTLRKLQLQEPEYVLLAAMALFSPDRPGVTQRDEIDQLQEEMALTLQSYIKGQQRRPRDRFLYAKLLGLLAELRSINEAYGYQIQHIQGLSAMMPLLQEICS

The target is the same in assay [4]. The assay can be described thus: qHTS assay to identify small molecule agonists of the constitutive androstane receptor (CAR) signaling pathway (AID 1224839). Also: nearly all actives have a fitted effect of over 15% in size. Also: potency is read from the fitted curve at half-maximal effect.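 As to activation: HepG2 cells stably carrying human CAR and a CYP2B6 luciferase reporter; % is scaled to controls: 0 for no effect and ±100 for the full control effect.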 In a few lines: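 Readout: firefly luciferase luminescence via ONE-Glo. System: HepG2 double-stable for hCAR and CYP2B6-2.2kb. Conditions: 15-point compound titration, PK11195 at 0.75 uM final, 24 h incubation.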

Assay [5] in a line: qHTS assay to identify small molecule antagonists of the estrogen related receptor signaling pathway with the pleiotropic PPARgamma coactivator (PGC) from Tox21 10K library - cell viability counter screen (AID 1224840; active = well fitted cell-killing curve with a large enough effect in the repeat runs, not every such curve was filed as active; also: nearly all actives have a fitted effect of over 40% in size; also: potency is read from the fitted curve at half-maximal effect). In a few lines: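 Viability counter screen, PGC/ERR cells: 17.5 h compound exposure at 37 C, CellTiter-Fluor fluorescence endpoint.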
Assay [6] in a line: qHTS assay to identify small molecule antagonists of the estrogen related receptor signaling pathway with the pleiotropic PPARgamma coactivator (PGC) from Tox21 10K library (AID 1224841; call rule not given here; also: actives are mostly falling curves and most rising ones were filed inactive; nearly all actives have a fitted effect of over 50% in size; also: potency is read from the fitted curve at half-maximal effect). Put shortly:
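In the PGC/ERR line, DMSO solutions of test chemicals are pin-delivered to 2,000 cells/well six hours after dispensing. Following eighteen hours' incubation, One-Glo reagent is added and luminescence recorded.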

Assay [7] addresses Thyrotropin receptor (Homo sapiens) (UniProt P16473). The assay can be described thus: qHTS assay to identify small molecule agonists of the thyroid stimulating hormone receptor (TSHR) signaling pathway (AID 1224843; calls by dose curve; also: % is scaled to controls: 0 for no effect and ±100 for the full control effect; nearly all actives have a fitted effect of over 45% in size). Put shortly:
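Agonist-mode screen: TSHR HEK293 cells received test chemicals for half an hour at room temperature, then HTRF cAMP detection reagents for one hour prior to fluorescence measurement. Each chemical ran as a 15-concentration series, triplicated.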

The nature of assay [8]: qHTS assay to identify small molecule agonists of the hypoxia (HIF-1) signaling pathway - cell viability counter screen (AID 1224844; calls by dose curve; also: nearly all actives have a fitted effect of over 50% in size; also: potency is read from the fitted curve at half-maximal effect). Put shortly:
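Same wells as the HIF-1 reporter screen; ME-180 cells carrying HRE-bla, 17 hr treatment at 37C; CellTiter-Glo luminescence read after 30 min at room temperature.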

Assay [9] can be described thus: qHTS assay to identify small molecule agonists of H2AX (AID 1224845; active = well fitted activation curve with a large enough effect in the signal ratio in the repeat runs, not every such curve was filed as active; the % refers to the signal ratio; also: potency is read from the fitted curve at half-maximal effect). Put shortly: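 Wild-type CHO-K1 cells, plated overnight, exposed 3hr at 37C to 15 concentrations (0.76% DMSO final). Lysed, then HTRF anti-pH2AX (S139) cryptate and anti-H2AX-d2 antibodies, 24 hr room temperature; 665/620 nm emission read.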
Assay [10] is described as follows: qHTS assay to identify small molecule agonists of the hypoxia (HIF-1) signaling pathway (AID 1224846; active = well fitted activation curve with a large enough effect in the signal ratio in the repeat runs, not every such curve was filed as active; the % refers to the signal ratio; also: % is scaled to controls: 0 for no effect and ±100 for the full control effect). In a few lines: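 In ME-180 cells bearing an HRE-bla construct, 17 h treatment with DMSO-dissolved compounds at 37C was followed by CCF4-AM loading to quantify reporter induction.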
Assay [11] in a line: qHTS assay to identify small molecule agonists of H2AX - cell viability counter screen (AID 1224847; calls by dose curve; also: nearly all actives have a fitted effect of over 30% in size; also: potency is read from the fitted curve at half-maximal effect). Put shortly: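 For this counter screen, overnight-attached CHO-K1 cells received test compounds (15 concentrations, 0.76% DMSO final); 3 hr later at 37C, CellTiter-Glo reagent was added and luminescence recorded after 30 min at room temperature.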
Assay [12] can be described thus: qHTS assay to identify small molecule antagonists of the estrogen related receptor (ERR) signaling pathway from Tox21 library (AID 1224848). Also: nearly all actives have a fitted effect of over 50% in size. Also: potency is read from the fitted curve at half-maximal effect. In a few lines: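 Quantitative high-throughput format: ERR reporter cells (2,000/well) pre-incubated 6 h, treated 18 h at 37 C with compounds in DMSO alongside positive and negative controls, then read by ONE-Glo luminescence.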

Assay [13] is described as follows: qHTS assay to identify small molecule agonists of the estrogen related receptor (ERR) signaling pathway from Tox21 library (AID 1224849; calls by dose curve; also: % is scaled to controls: 0 for no effect and ±100 for the full control effect; nearly all actives have a fitted effect of over 15% in size). The settings on record: ERR reporter cell line, ONE-Glo luciferase, 18 h; at 92.4 µM (top of the series) unless noted. Put shortly: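 Reporter cells (ERR, NTP source) treated with Tox21 10K compounds 18 h, 37 C. Readout: ONE-Glo luminescence, 30 min RT.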

Assay [14] can be described thus: qHTS RealTime-Glo MT Cell Viability Assay in HepG2 cells - 24 hour (AID 1224867). Also: nearly all actives have a fitted effect of over 50% in size. Also: potency is read from the fitted curve at half-maximal effect. In a few lines:
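HepG2 cells were seeded at 600 cells/well together with NanoLuc luciferase and a cell-permeant prosubstrate, preincubated 5 h at 37 C/5% CO2, then pin-dosed with compounds in DMSO. Nonlytic luminescence from viable cells was read at each time point.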

A short description of assay [15]: A CellTox Green Cytotoxicity Assay to monitor cytotoxicity in HEK293 cells - 0 hour (AID 1224869). Put shortly: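 Homogeneous no-lysis format: HEK293 cell suspension mixed with CellTox Green reagent, seeded, incubated 5 h at 37 C/5% CO2, then dosed by pintool with compound in DMSO.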
A short description of assay [16]: qHTS RealTime-Glo MT Cell Viability Assay in HepG2 cells - 40 hour (AID 1224870). Also: nearly all actives have a fitted effect of over 50% in size. Also: potency is read from the fitted curve at half-maximal effect. In a few lines:
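HepG2 cells (600/well) mixed with RealTime-Glo MT reagent, settled 5 h at 37 C/5% CO2 before compound addition. Nonlytic NanoLuc luminescence from viable-cell prosubstrate reduction read repeatedly during 40 h treatment at 37 C.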

Assay [17] is described as follows: qHTS assay to identify small molecule antagonists of the constitutive androstane receptor (CAR) signaling pathway - cell viability counter screen (AID 1224837). Also: nearly all actives have a fitted effect of over 45% in size. Also: potency is read from the fitted curve at half-maximal effect. Put shortly: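 In quantitative HTS format, compounds at 15 concentrations were applied to HepG2 cells double-transfected with hCAR and CYP2B6-2.2kb under 50 nM CITCO stimulation; live-cell protease activity was read after 23 hr via CellTiter-Fluor.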

The nature of assay [18]: qHTS RealTime-Glo MT Cell Viability Assay in HEK293 cells - 32 hour (AID 1224868). In a few lines: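 HEK293 cells were seeded at 600 cells/well together with NanoLuc luciferase and cell-permeant prosubstrate, preincubated 5 h at 37 C/5% CO2, then given compound in DMSO by pintool. Luminescence from viable-cell prosubstrate reduction was read repeatedly over 40 h.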
Assay [19] can be described thus: qHTS assay to identify small molecule agonists of the estrogen related receptor signaling pathway with the pleiotropic PPARgamma coactivator (PGC) from Tox21 10K library (AID 1224842). Also: % is scaled to controls: 0 for no effect and ±100 for the full control effect; nearly all actives have a fitted effect of over 15% in size. In a few lines: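 PGC/ERR reporter cell line, 2,000 cells per well, incubated 6 h at 37 C before 23 nL compound in DMSO was added. After 18 h at 37 C, One-Glo luminescence read following 30 min at room temperature.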

Assay [20] deals with Luciferin 4-monooxygenase (Photinus pyralis) (UniProt P08659). Kind of assay: qHTS assay to identify small molecule inhibitors of firefly luciferase (AID 1224835). Also: % is scaled to controls: 0 for no effect and ±100 for the full control effect; nearly all actives have a fitted effect of over 25% in size. Put shortly:
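Biochemical qHTS: compounds run as interplate titrations against purified firefly enzyme, with D-luciferin and ATP each at its KM concentration. Light output recorded by CCD imaging.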

Luciferin 4-monooxygenase (Photinus pyralis), sequence (P08659 whole entry, looked up): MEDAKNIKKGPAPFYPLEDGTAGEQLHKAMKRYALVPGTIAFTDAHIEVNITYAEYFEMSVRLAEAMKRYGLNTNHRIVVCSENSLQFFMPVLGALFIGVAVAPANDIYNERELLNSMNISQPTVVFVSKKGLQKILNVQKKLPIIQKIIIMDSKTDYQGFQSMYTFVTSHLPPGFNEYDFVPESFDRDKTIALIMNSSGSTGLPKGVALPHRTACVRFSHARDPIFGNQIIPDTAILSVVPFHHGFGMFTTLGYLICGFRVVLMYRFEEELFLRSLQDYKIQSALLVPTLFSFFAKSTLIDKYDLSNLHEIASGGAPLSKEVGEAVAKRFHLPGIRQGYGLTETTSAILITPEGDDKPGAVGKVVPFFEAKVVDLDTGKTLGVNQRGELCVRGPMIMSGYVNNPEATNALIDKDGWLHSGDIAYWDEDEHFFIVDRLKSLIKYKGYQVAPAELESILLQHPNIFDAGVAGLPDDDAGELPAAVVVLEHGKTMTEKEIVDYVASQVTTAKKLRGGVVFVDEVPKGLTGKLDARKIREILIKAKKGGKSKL
Thyrotropin receptor (Homo sapiens), sequence (P16473 whole entry, looked up): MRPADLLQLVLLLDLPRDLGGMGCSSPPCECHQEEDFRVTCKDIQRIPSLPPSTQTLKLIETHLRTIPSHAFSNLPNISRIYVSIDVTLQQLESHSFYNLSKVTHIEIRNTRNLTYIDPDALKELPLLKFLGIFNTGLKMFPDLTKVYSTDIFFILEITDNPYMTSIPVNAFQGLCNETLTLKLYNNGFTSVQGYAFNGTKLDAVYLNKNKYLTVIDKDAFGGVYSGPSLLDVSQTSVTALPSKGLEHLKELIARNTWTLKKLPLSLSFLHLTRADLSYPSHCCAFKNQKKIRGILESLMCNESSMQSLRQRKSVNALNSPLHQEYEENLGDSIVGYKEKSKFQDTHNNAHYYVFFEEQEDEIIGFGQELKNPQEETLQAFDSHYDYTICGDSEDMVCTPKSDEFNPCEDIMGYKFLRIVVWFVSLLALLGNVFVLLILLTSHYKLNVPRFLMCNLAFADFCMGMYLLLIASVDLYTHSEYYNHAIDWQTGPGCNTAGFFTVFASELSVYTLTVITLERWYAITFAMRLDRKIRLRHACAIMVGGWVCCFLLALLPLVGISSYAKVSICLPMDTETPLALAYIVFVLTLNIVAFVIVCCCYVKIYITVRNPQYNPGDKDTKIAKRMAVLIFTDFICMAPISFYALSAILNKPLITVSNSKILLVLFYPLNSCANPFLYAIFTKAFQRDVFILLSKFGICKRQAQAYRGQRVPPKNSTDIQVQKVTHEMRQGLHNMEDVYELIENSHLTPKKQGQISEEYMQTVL

On to `Clc1ccc(-c2ccccc2)cc1`, for which the Potency entry in [1], in assay [2], in assay [3], in assay [4], in [5] and in assay [6] was “inactive” each time. The Potency result in assay [7], in assay [8], in assay [9], in [11], in assay [12] and in assay [14] was “inactive” throughout. The Potency result in assay [15] and in assay [16] was “inactive” in each case. The molecule was called inactive in assay [10]. In addition, the activity change, positive = activation in assay [13] is 3.89% (inactive).

Take `CC(=O)[O-].[Tl+]`: in assay [1], the Potency is 61.5 µM (active). Further, the Potency result in [2], in [17], in [5], in assay [9], in [11] and in assay [14] was “inactive” each time. For the same molecule, the Potency result in assay [15] and in assay [16] was “inactive” in each case. Further, the call in assay [10] was inactive.

Regarding `CN(C)C(=S)S`, the Potency in assay [1] is 9.89 µM (active) and 3.83 µM (active) and 13.7 µM (active); in [2] it was 19.7 µM (active) and 6.81 µM (active) and 27.3 µM (active); in [17] it was 27.9 µM (active) and 7.64 µM (active) and 27.3 µM (active); in assay [5], 2.15 µM (active) and 12.2 µM (active); in assay [8], 1.41 µM (active) and 4.86 µM (active) and 4.36 µM (active); in assay [9], 29 µM (active) and 4.47 µM (active). Moreover, the Potency result in [14] was “inactive and 11 µM (active)”; in [18] it was 11.2 µM (active) and 1.73 µM (active) and 11 µM (active); in [16], “inactive and 9.77 µM (active)”. In addition, the Potency result in [15] is “inactive”.

For `CC1(c2ccc(Oc3ccccc3)cc2)OC(=O)N(Nc2ccccc2)C1=O` (centres undefined), the Potency in assay [1] was 27.5 µM (active); in assay [6], 4.89 µM (active); in assay [8], 22 µM (active); in [11] it was 50.8 µM (active); in assay [12], 2.45 µM (active); in assay [14], 49.3 µM (active). Besides, in assay [18], the Potency was 43.9 µM (active). The Potency entry in [3], in assay [19] and in assay [15] was “inactive” each time. In addition, the activity change, positive = activation in assay [13] was -64.5% (inactive).

Consider `O=C1NCN(c2ccccc2)C12CCN(CC1COc3ccccc3O1)CC2` (centres undefined), for which the Potency result in assay [20], in [2], in assay [17], in assay [3], in assay [4] and in assay [5] was “inactive” each time. In addition, the Potency entry in [19], in [7], in assay [9] and in assay [11] was “inactive” each time. In addition, in assay [10], the call was inactive. Besides, in assay [13], the activity change, positive = activation was 0.381% [at 42.5 µM] (inactive).

For the molecule `NC(=O)CCl`, the Potency result in assay [20], in [2], in assay [17], in [3], in [4] and in assay [5] was “inactive” in each case. In addition, the Potency entry in assay [7], in [8], in assay [9], in assay [14], in assay [15] and in [16] was “inactive” throughout. Also, the molecule was classed as inactive in assay [10].

For `Oc1ccc(C(=C(Cl)Cl)c2ccc(O)cc2)cc1`, the Potency result in [20], in [2], in [17], in assay [3], in assay [9] and in assay [14] was “inactive” in each case. Besides, the Potency result in assay [15] and in assay [16] was “inactive” each time. Also, the figures for the Potency in [4], in [12] and in assay [18] were 48.5 µM (active), 34.3 µM (active) and 43.6 µM (active), respectively. Moreover, the activity change, positive = activation in assay [13] is -44.3% (inactive).
